Results on 67 compounds are retold here after PubChem BioAssay AID1259421 (Broad Institute, 2018).

Structures are written as SMILES. Values joined by “and” are separate entries in the source; they are usually repeats but may differ in a detail not shown here. Equal values may be shown once. Out of some 6,400 compounds screened, about 610 (9.5%) were called active. Cut-off read from the data, not from the text of the source: active = activity change below about -70%; inconclusive = no clear call, values can overlap the other calls; inactive = above that. What follows is part of a selection rich in actives, with near analogues and random picks from the rest. More than one record can exist for a structure, and the calls need not agree. Where a SMILES comes first, the peptide text is derived from it.

The assay can be described thus: Toxoplasma gondii ME49Luc growth in HeLa cells, luciferase, no IFN-y, primary screen (AID 1259421). As to conditions: T. gondii ME49Luc in HeLa, 72 h, stronger effect = lower value, concentration not given here.
For `C/C=C1\NC(=O)[C@H]2CSSCCC=C[C@H](CC(=O)N[C@H](C(C)C)C(=O)N2)OC(=O)[C@H](C(C)C)NC1=O`, the activity change, negative = inhibition is -80.8% (active). The figure for `CC1(C)CC[C@]2(C(=O)O)CC[C@]3(C)C(=CC[C@@H]4[C@@]5(C)CC[C@H](O)C(C)(C)[C@@H]5CC[C@]43C)[C@@H]2C1` is -38.2% (inactive) and 16.6% (inactive); for `COC1CC2CCC(C)C(O)(O2)C(=O)C(=O)N2CCCCC2C(=O)OC(C(C)CC2CCC(O)C(OC)C2)CC(=O)C(C)/C=C(\C)C(O)C(OC)C(=O)C(C)CC(C)/C=C/C=C/C=C/1C` (configuration not stated) it is 5.34% (inactive) and -8.87% (inactive); for `CC1(C)CC1C(=O)N/C(=C\CCCCSCC(N)C(=O)O)C(=O)O` (configuration not stated) it is 8.4% (inactive).

In the case of `C[C@]12C=CC(=O)C=C1CCC1C2[C@@H](O)C[C@@]2(C)C1CC[C@]2(O)C(=O)COC(=O)CCC(=O)O` (some centres not stated), the activity change, negative = inhibition was -10.6% (inactive) and -6.45% (inactive). Turning to `CC(=O)OCC(=O)[C@@]1(O)CCC2C3CCC4=CC(=O)C=C[C@]4(C)[C@@]3(Cl)[C@@H](Cl)C[C@@]21C` (some centres not stated), the activity change, negative = inhibition is -0.235% (inactive).

As for `COc1cc(Nc2ncc(F)c(Nc3ccc4c(n3)NC(=O)C(C)(C)O4)n2)cc(OC)c1OC`, the activity change, negative = inhibition was -51.7% (inactive) and -21% (inactive). On to `CCCCCCCCCCCC[C@H](C(=O)O)[C@@H](C)C(=O)O`, for which the activity change, negative = inhibition is 2.19% (inactive).

Turning to `c1ccc(-c2[nH]ncc2-c2ccnc3ccccc23)nc1`, the activity change, negative = inhibition is -65.8% (inactive) and -82.5% (active). The figure for `COc1cc([C@@H]2c3cc4c(cc3[C@H](O)[C@H]3COC(=O)[C@H]23)OCO4)cc(OC)c1OC` is -64.9% (inactive); for `Cc1ccc2ccc3ccc(C)nc3c2n1` it is -94.5% (active). The figure for `COc1ccc2c(=O)c(CC(=O)O)coc2c1` is 4.96% (inactive); for `COc1c(O)cc2c(c1O)[C@H]1O[C@H](CO)[C@@H](O)[C@H](O)[C@@H]1OC2=O` it is -5.41% (inactive); for `CCCN1CCN(c2ccc(C(=O)NC3(C(=O)NCC#N)CCCCC3)cc2)CC1` it is 15.1% (inactive).

As to `N#Cc1ncccn1`, the activity change, negative = inhibition was 3.94% (inactive). As for `Fc1ccc(C(c2ccccc2)(c2ccccc2F)n2ccnc2)cc1` (configuration not stated), the activity change, negative = inhibition is -44.6% (inactive). With `CC1(C)CCC(CN2CCN(c3ccc(C(=O)NS(=O)(=O)c4ccc(NCC5CCOCC5)c([N+](=O)[O-])c4)c(Oc4cnc5[nH]ccc5c4)c3)CC2)=C(c2ccc(Cl)cc2)C1`, the activity change, negative = inhibition is -89.7% (active). The figure for `CC(C)CCNc1ncccc1C(=O)N1CCN(Cc2ccccc2)CC1` is 7.68% (inactive).

For `COc1ccc(-c2coc3cc(O)ccc3c2=O)c(OC)c1`, the activity change, negative = inhibition was 11.6% (inactive). In the case of `NC(=S)N=Nc1ccc(NN=C(N)N)cc1`, the activity change, negative = inhibition is 5.33% (inactive). `CCNC(=O)[C@H]1O[C@@H](n2cnc3c(N)nc(NCCc4ccc(CCC(=O)O)cc4)nc32)[C@@H](O)[C@@H]1O`: the activity change, negative = inhibition is 9.76% (inactive). The figure for `N=[N+]=CC(=O)CC[C@H](N)C(=O)O` is 0.432% (inactive); for `CC(=O)[C@@]12OC(C)(c3ccccc3)O[C@@H]1C[C@H]1[C@@H]3CCC4=CC(=O)CC[C@]4(C)[C@H]3CC[C@@]12C` (some centres not stated) it is -52.9% (inactive). `C#C[C@]1(O)CCC2C3CCC4=CC(=O)CC[C@@H]4C3CC[C@@]21C` (some centres not stated): the activity change, negative = inhibition was -91% (active). The figure for `COC(=O)C[C@H]1C(C)(C)C(=O)[C@@H]2CC3=C4CC(=O)O[C@@H](c5ccoc5)[C@]4(C)CCC3[C@@]1(C)C2=O` (some centres not stated) is -15.9% (inactive); for `O=C(CCCS)NC1CCN(C(=O)COc2ccc(Cl)cc2Cl)CC1` it is -3% (inactive); for `c1ncc(CCCC2CCNCC2)[nH]1` it is 2.3% (inactive).

Consider `O=C(NC1CCCCC1)NC1CCCCC1`, for which the activity change, negative = inhibition is 10.9% (inactive). The figure for `N#CC[C@H](C1CCCC1)n1cc(-c2ncnc3[nH]ccc23)cn1` is 27.9% (inactive) and 17.6% (inactive); for `CN(C)c1ccc(O)c2c1C[C@H]1C[C@H]3[C@H](N(C)C)C(=O)C(C(N)=O)C(=O)[C@@]3(O)C(=O)C1C2=O` (some centres not stated) it is -2.37% (inactive) and -2.12% (inactive). Take `Cc1ccc2c(Cl)cc(Cl)c(O)c2n1`: the activity change, negative = inhibition is -84% (active). In the case of `CC(C)(CO)C(O)C(=O)NCCC(=O)NCCSSCCNC(=O)CCNC(=O)C(O)C(C)(C)CO` (configuration not stated), the activity change, negative = inhibition is 0.59% (inactive). The figure for `CCOC(=O)CSCCC1NC(C(=O)O)CS1` (configuration not stated) is 6.06% (inactive) and 14% (inactive); for `C=COCC(F)(F)F` it is 2.78% (inactive); for `NC1=N[C@@]2(c3cc(NC(=O)c4ccc(F)cn4)ccc3F)COC[C@@H]2CS1` it is -4.81% (inactive).

As to `CCCCCCCCO`, the activity change, negative = inhibition is 2.72% (inactive). For the compound `Cc1ccnc(NC(=O)C(C)c2cccc(C(=O)c3ccccc3)c2)c1` (configuration not stated), the activity change, negative = inhibition was 48.4% (inactive). The figure for `COc1ccc(-c2coc3c(O)c(O)c(OC)cc3c2=O)cc1` is 77.9% (inactive). The figure for `C=CC(=O)Nc1cccc(OC)c1` is 7.29% (inactive); for `O=S(=O)(O)c1cc(I)c(O)c2ncccc12` it is 9.1% (inactive) and 15.9% (inactive). The figure for `NCCCCCC(O)(P(=O)(O)O)P(=O)(O)O` is 13% (inactive).

Regarding `O=C(O)C1/C(=C\CO)OC2CC(=O)N21` (configuration not stated), the activity change, negative = inhibition is 6.21% (inactive). For the compound `CC1=CC(=O)c2ccccc2C1=O`, the activity change, negative = inhibition was 2.88% (inactive) and 20.5% (inactive). The figure for `c1ncc(CC2CCNCC2)[nH]1` is 9.05% (inactive) and 12.6% (inactive); for `COc1ccc(-c2oc3ccccc3c(=O)c2O)cc1OC` it is 17.9% (inactive). In the case of `Oc1cc(O)c2c(c1)O[C@H](c1ccc(O)c(O)c1)[C@H](O)[C@H]2c1c(O)cc(O)c2c1O[C@H](c1ccc(O)c(O)c1)[C@@H](O)C2`, the activity change, negative = inhibition was -71.6% (active). For `NCCCC(N)(C(=O)O)C(F)F` (configuration not stated), the activity change, negative = inhibition is 7.14% (inactive). The figure for `N[C@@H]1CCN(O)C1=O` is 15% (inactive); for `COc1c(C)c2c(c(O)c1C/C=C(/C)CCC(=O)O)C(=O)OC2` it is -79.6% (active); for `COC(=O)C[C@H]1C(C)(C)[C@@H](OC(C)=O)[C@@H]2CC3=C4CC(=O)O[C@@H](c5ccoc5)[C@]4(C)CCC3[C@@]1(C)C2=O` (some centres not stated) it is 13.2% (inactive).

Turning to `C[C@H](N)C(=O)N[C@@H](CCC(N)=O)C(=O)O` (H-Ala-Gln-OH), the activity change, negative = inhibition was 3.92% (inactive). For the compound `CCCNC(C)C(=O)Nc1c(C)csc1C(=O)OC` (configuration not stated), the activity change, negative = inhibition was 20% (inactive). On to `CC(=O)[C@H]1CCC2C3CC=C4C[C@@H](OC(=O)CCC(=O)O)CC[C@]4(C)C3CC[C@@]21C` (some centres not stated), for which the activity change, negative = inhibition was 4.41% (inactive) and 6.51% (inactive). The figure for `CC(=O)c1c(O)c(C)c(O)c2c1OC1=CC(=O)C(C(C)=O)C(=O)C12C` (configuration not stated) is -3.87% (inactive); for `O=C(O)CC/C=C\CC[C@@H]1[C@@H](N2CCCCC2)[C@@H](O)C[C@@H]1OCc1ccc(-c2ccccc2)cc1` it is -4.54% (inactive); for `CC(CCCCC(=O)Nc1ccc(C(F)(F)F)cc1)NCCc1cnc[nH]1` (configuration not stated) it is -0.447% (inactive) and -3.16% (inactive).

Turning to `COC(=O)C1=C(C)NC(C)=C(C(=O)O[C@H]2CCN(Cc3ccccc3)C2)[C@H]1c1cccc([N+](=O)[O-])c1`, the activity change, negative = inhibition is 0.473% (inactive). The figure for `N#Cc1c(N)nc(SCc2csc(-c3ccc(Cl)cc3)n2)c(C#N)c1-c1ccc(OCCO)cc1` is -62.2% (inactive); for `Cc1cn([C@@H]2C[C@@H](O)[C@H](CO)O2)c(=O)[nH]c1=O` it is -2.77% (inactive); for `Cc1c(O)c(=O)n(-c2ccccc2)n1C` it is -80.6% (active) and 1.34% (inactive). As for `CC(C)c1ccc2c(c1)CCC1[C@](C)(CN)CCC[C@]21C` (some centres not stated), the activity change, negative = inhibition is 3.16% (inactive).

In the case of `Cn1cc(C(F)(F)F)nc1-c1ccc(OCC(O)CNCCOc2ccc(O)c(C(N)=O)c2)cc1` (configuration not stated), the activity change, negative = inhibition is 1.01% (inactive). For `Cc1nnsc1C(=O)Nc1ccc(-n2nc(C(F)(F)F)cc2C(F)(F)F)cc1`, the activity change, negative = inhibition is -80% (active).

Regarding `CCOC(=O)C1=CCCC[C@H]1S(=O)(=O)Nc1ccc(F)cc1Cl`, the activity change, negative = inhibition was 18.7% (inactive). Take `CCOC(=O)[C@@H](N)Cc1ccc(-c2cc(O[C@H](c3ccc(Cl)cc3-n3ccc(C)n3)C(F)(F)F)nc(N)n2)cc1`: the activity change, negative = inhibition was -85% (active).

As to `C[C@]12CCC3c4ccc(O)cc4CCC3C1CC[C@@H]2OC(=O)CCC1CCCC1` (some centres not stated), the activity change, negative = inhibition is -65.2% (inactive) and 3.38% (inactive).

Turning to `CC(C)CCCC(C)[C@H]1CCC2C3C(=O)C=C4C[C@@H](O)CC[C@]4(C)C3CC[C@@]21C` (some centres not stated), the activity change, negative = inhibition was -7.52% (inactive).
